# In PubChem BioAssay AID1745847 (National Center for Advancing Translational Sciences (NCATS), 2022):
# Where “and” joins values, the source holds several entries; their conditions need not be identical. Identical values can stand only once. Among all 2,100 compounds or so, about 670 (32%) were called active. About 50% were inconclusive and are not listed. Some of the results follow. Unmarked numbers belong to inactive results. Calls come from the whole dose curve; as a rule, active = well fitted inhibition curve with a large enough effect; inconclusive = small, poorly fitted or top-dose-only effect; inactive = no such curve, though single readings can be large or run the other way.
# Experiment: CMV-Luciferase Counterscreen for Inhibitors of ATXN expression; note: nearly all actives have a fitted effect of over 55% in size
# Conditions: HEK-293 CMV-luciferase reporter, luminescence, 24 h; series mostly up to 57.5 µM; activity change, negative = inhibition: at the top concentration
# % is set by controls: 0 for no effect and ±100 for the full control effect; potency is the fitted concentration of half-maximal effect.
SMILES,Potency,"activity change, negative = inhibition"
N/C(=C\C(=O)c1cc(Cl)ccc1O)C(Cl)(Cl)Cl,,21.6% [at 11.4 µM]
O=C(Nc1ccc(N2CCN(C(=O)c3ccco3)CC2)c(Cl)c1)c1cccs1,20 µM (active),
Cc1cc(=O)[nH]c(N=N/C(=N/Nc2ccccc2C)c2ccccc2)n1,1.58 µM (active),
OC[C@@H]1CN(Cc2ccc(-c3ccccc3)cc2)C[C@H](n2cnc3c(Nc4ccccc4)ncnc32)O1,12.6 µM (active),
CCc1ccc(NC(=O)C2CCN(S(=O)(=O)c3ccc4c(c3)CC(C)N4C(C)=O)CC2)cc1 (centres undefined),3.16 µM (active),
Oc1ccc(N2CCN(c3ccnc4cc(Cl)ccc34)CC2)cc1,11.2 µM (active),
COc1ccccc1C(=O)Nc1nc(-c2ccc(S(=O)(=O)N3CCOCC3)cc2)cs1,1.58 µM (active),
O=[N+]([O-])c1ccc(/C=N/N=C/c2ccc([N+](=O)[O-])o2)o1,14.1 µM (active),
CCC(=O)NC(c1ccc(C)cc1)c1cc([N+](=O)[O-])c2cccnc2c1O (centres undefined),7.08 µM (active),
O=C1/C(=C/c2ccc([N+](=O)[O-])cc2)C=C(c2ccccc2)N1c1ccc(O)cc1,3.98 µM (active),
Cc1ccccc1C(=O)N1CCN(c2ccc(NC(=O)c3ccc4c(c3)OCCO4)cc2)CC1,2.24 µM (active),
COc1ccc(CNC(=O)CSc2nc(-c3ccccc3)cc(-c3cccs3)c2C#N)cc1,,16% [at 11.4 µM]
CNc1nc2c(N)ncnc2n1[C@H]1O[C@@H](CO)[C@H](O)[C@@H]1O,,119% [at 11.4 µM]
COc1ccc(CC(N)c2csc(NC(=O)c3ccccc3OC)n2)cc1 (centres undefined),,-21.7%
COc1ccc(-c2cc(C3CCN(c4ccc(C(C)=O)cc4[N+](=O)[O-])CC3)[nH]n2)cc1,11.2 µM (active),
Cc1cc(C)c2nc(NNC(=O)c3cc(-c4cccs4)nc4ccccc34)sc2c1,2.82 µM (active),
CCOC(=O)Oc1c(OC)cc(C(=O)O[C@@H]2C[C@@H]3CN4CCc5c([nH]c6cc(OC)ccc56)[C@H]4C[C@@H]3[C@H](C(=O)OC)[C@H]2OC)cc1OC,28.2 µM (active),
CCN(CC)S(=O)(=O)c1cccc(C(=O)N/N=C(\C)c2ccc(O)cc2O)c1,4.47 µM (active),
COc1ccc(C(=O)c2sc(Nc3ccccc3)nc2N)cc1OC,,129%
C[n+]1c2cc(N)ccc2cc2ccc(N)cc21,8.91 µM (active) and 3.55 µM (active),
O=c1c2ccc(Cl)cc2nc(-c2ccc([N+](=O)[O-])cc2)n1O,7.94 µM (active),
Cc1ccc(NC(=O)c2cnc(N3CCN(c4ccccn4)CC3)c3ccccc23)c(Br)c1,14.1 µM (active),
CCc1ccc(-n2cc(-c3ccc(F)cc3)[n+]3c2SCCC3)cc1,17.8 µM (active),

SMILES,Potency,"activity change, negative = inhibition"
COc1ccc(N2CCN(c3ccnc4cc(Cl)ccc34)CC2)cc1,3.98 µM (active),
O=[N+]([O-])c1ccc(O)c2ncccc12,7.08 µM (active),
CN(C)CCNC(=O)c1cccc2[nH]c(-c3ccncc3)nc12,,-19.8% [at 11.4 µM]
O=S(=O)(c1ccccc1)N1CCN(c2ccnc3cc(Cl)ccc23)CC1,22.4 µM (active),
O=C(CSc1ccc2c(c1)OCCO2)Nc1ccc(Cl)cn1,,294%
Cc1ccc(-c2nc3cc(Br)cnc3nc2-c2ccc(C)cc2)cc1,,-25.9% [at 11.4 µM]
O=C1c2cccc3cc([N+](=O)[O-])cc(c23)C(=O)N1CCN1CCCC1,0.794 µM (active),
O=C1c2cccc3c([N+](=O)[O-])ccc(c23)C(=O)N1c1ccc(Cl)cn1,20 µM (active),
O=C(N/N=C/c1ccccc1O)C1CC(=O)N(c2ccc(Cl)cc2)C1 (centres undefined),0.631 µM (active),
O=C(NCc1ccccc1)c1ccc(C(=O)N(C2CCCCC2)C2CCCCC2)cc1,31.6 µM (active),
C(=N\Nc1ccc2nncn2n1)/c1ccccn1,17.8 µM (active),
CC(=NNC(=O)c1ccncc1)c1ccc(O)cc1O,11.2 µM (active),
O=C(N/N=C/c1c(O)n(Cc2ccccc2)c(=O)c2ccccc12)c1cccnc1,12.6 µM (active),
COc1ccc(-c2csc(NC(=O)C3CCN(c4ncnc5sc(C)c(C)c45)CC3)n2)cc1OC,3.55 µM (active),
CC(=O)NC(c1ccc2ccccc2c1)c1ccc2cccnc2c1O (centres undefined),0.355 µM (active),
Cc1cc(N2CCN(Cc3nc(-c4ccc(Cl)cc4)oc3C)CC2)cc(C)n1,25.1 µM (active),
Cc1cc(C)cc(C(=O)N(NC(=O)Nc2ccc(Cl)cc2)C(C)(C)C)c1,22.4 µM (active),
COc1cc(/C=C/c2ccc3cccc(O)c3n2)cc(OC)c1OC,,16.4%
Cc1ccc(C(NC(=O)C2CCN(Cc3ccc(Cl)c(Cl)c3)CC2)c2ccccn2)cc1 (centres undefined),28.2 µM (active),
COc1ccc(OCc2cccc(C(=O)Nn3cc([N+](=O)[O-])cn3)c2)cc1,0.398 µM (active),
O=C(N/N=C\c1c(O)ccc2ccccc12)c1ccc(Cn2cccn2)o1,0.891 µM (active),
Cc1ccc(Sc2nnc(Cc3ccccc3)c3ccccc23)cc1,,-3.53%
C/C(=N\NC(=O)CN(c1ccccc1)S(C)(=O)=O)c1ccccc1O,12.6 µM (active),

SMILES,Potency,"activity change, negative = inhibition"
O=C(N/N=C/c1ccc(O)cc1O)c1ccc(NC(=O)C2CCCCC2)cc1,12.6 µM (active),
Cc1ccc(NC(=O)COc2ccc(/C=C3/SC(=Nc4ccccc4)N(Cc4cccnc4)C3=O)cc2)cc1,,-6.8%
NCCCCCc1nnc(SCc2ccccc2Cl)o1,,-36.5% [at 11.4 µM]
Cc1ccccc1N=Nc1ccc(O)c2ncccc12,1.41 µM (active),
O=c1c2ccccc2sc2nc(CCl)nn12,,-24% [at 11.4 µM]
Cc1ccc(/C=C2\SC(=S)N(CCCC(=O)NC3CCCC3)C2=O)cc1,2.51 µM (active),
CCOC(=O)/C=C/C(=O)Nc1ccc(Oc2ccccc2)cc1,,-6.32% [at 11.4 µM]
COc1cc(-c2cc3nc(NCc4cccc(Cl)c4)ccn3n2)cc(OC)c1OC,3.55 µM (active),
O=[N+]([O-])c1ccc(O)c(/C=N/Nc2ncnc3c2cnn3-c2ccccc2)c1,1.58 µM (active),
Cc1nnc(SC(C)C(=O)Nc2ccc(Cl)cn2)n1Cc1ccccc1 (centres undefined),,-4.16%
COc1cccc2c1C(=N)c1c(O)c3c(c(O)c1C2=O)CC(O)(C(C)=O)CC3OC1CC(N)C(O)C(C)O1 (centres undefined),0.282 µM (active),
O=C(N/N=C/c1cc(Br)ccc1OC(=O)c1ccc(Br)cc1)c1ccncc1,3.98 µM (active),
COc1ccc2oc(/C=C/N(C)C)c(C(=O)c3ccc(Cl)cc3)c2c1,12.6 µM (active),
CCCN(CCC)S(=O)(=O)c1ccc(C(=O)Nc2nnc(-c3cc(OC)cc(OC)c3)o2)cc1,0.794 µM (active),
COc1cc(N)ccc1Nc1c2ccccc2nc2ccccc12,25.1 µM (active),
CC(SC(C)C(=O)NN=Cc1cccc(Cl)c1)C(=O)NN=Cc1cccc(Cl)c1 (centres undefined),,-24.3% [at 11.4 µM]
CCc1ccc(-c2cc(C(F)(F)F)n3nc(C(=O)Nc4cnn(Cc5ccc(C)cc5)c4)cc3n2)s1,,-12.2%
CCN(CC)CCCNc1nc2ccccc2c2nc(-c3ccncc3)nn12,12.6 µM (active),
O=C(Cn1c(=O)n(CC(=O)NCc2ccccc2)c2ccccc21)NCc1ccccc1,,22.5%
Fc1ccc2[nH]c3c(N4CCc5ccccc5C4)ncnc3c2c1,2.82 µM (active),
CCN(CC)c1ccc(/C=N/NC(=O)CNC(=O)C2COc3ccccc3O2)c(O)c1 (centres undefined),0.398 µM (active),
CN(C)CCOc1ccc(-c2c(-c3ccccc3)sc3ccccc23)cc1,22.4 µM (active),
Cc1ccnc(NC(=O)CCCc2c[nH]c3ccccc23)c1,,484% [at 11.4 µM]

SMILES,Potency,"activity change, negative = inhibition"
Cc1cc(Br)c(OCc2ccc(C(=O)N/N=C3\CC4CC=CC34)cc2)c(Br)c1 (centres undefined),28.2 µM (active),
CCC(=O)OC1(C(C)=O)CCC2C3CCC4=CC(=O)CCC4(C)C3CCC21C (centres undefined),,-21.7%
Cc1nc(N2CCN(c3ccccn3)CC2)c2c(C)c(C(=O)N3CCN(c4ccc(F)cc4)CC3)sc2n1,14.1 µM (active),
CCCCC(=O)N(C)c1c(CC)nc2c(OCc3ccc(Cl)cc3Cl)cccn12,3.55 µM (active),
COc1ccc(/C(C)=N/NC(=O)c2cccc(S(=O)(=O)N3CCCC3)c2)c(O)c1,3.98 µM (active),
COc1cccc(/C=N/NC(=O)CNC(=O)C2COc3ccccc3O2)c1O (centres undefined),7.94 µM (active),
Nc1ccc2c(c1)OC1(CCCC1)O2,,-27.3% [at 11.4 µM]
COc1ccc(O)c(/C=N/NC(=O)c2ccc(CSc3nc(C)cc(C)n3)cc2)c1,2.82 µM (active),
N#Cc1nc(Cc2cccc3ccccc23)oc1NCc1ccc(F)cc1,12.6 µM (active),
N=c1n(CCCOc2ccccc2Cl)c2ccccc2n1CC(N)=O,,2.57%
Cc1ccc(S(=O)(=O)N(Cc2ccccc2)c2ccccc2C(=O)NCc2ccco2)cc1,22.4 µM (active),
CN1CCN(CCNC(=O)c2ccc3nc(-c4ccc(F)cc4)c(-c4ccc(F)cc4)nc3c2)CC1,,-29.4%
COc1cccc2c1C(CO)N1C(C#N)C3CC(C(=O)O)C(C1C2)N3C (centres undefined),,-24.6%
CCC1=C(CC2NCCc3ccccc32)CC2c3cc(OC)c(OC)cc3CCN2C1 (centres undefined),14.1 µM (active),
CN(C)CCCNc1nc2cc(-c3ccc(F)cc3)sc2c(=O)n1C,,-18.5%
COc1cc(C#Cc2c(-c3cncn3C)n(C)c3ccc(-c4cnc(OC)nc4)cc23)cc(OC)c1,3.55 µM (active),
O=C(c1cccc(Cl)c1)c1nn(-c2ccccc2)c(=O)cc1C(F)(F)F,25.1 µM (active),
CC(=O)NC(c1cc(Cl)c2cccnc2c1O)C(C)C (centres undefined),0.794 µM (active),
O=c1cc(Nc2ccc3c(c2)OCCO3)[nH]c(=O)n1-c1ccc(Br)cc1,,-20.1%
O=C(/C=C/c1ccccc1[N+](=O)[O-])c1ccccc1Br,,44.2% [at 11.4 µM]
